Reference: PubChem BioAssay (EPA / NIEHS)
Records with an inconclusive call do not appear. Activity calls are given as the source filed them. How the source made its calls, unless noted: active means hit-call score of the fitted dose curve at least 0.9, where 1 is the maximum; inactive means score below 0.9.

Columns and labels:
[1] = molecular target: Glucocorticoid receptor (Homo sapiens) (UniProt P04150); assay: ATG_GR_TRANS: Attagene TRANS-FACTORIAL HepG2 Assay for human Glucocorticoid Receptor (GR) (AID 2282978; active means hit-call score of the fitted dose curve at least 0.9, where 1 is the maximum;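 further: activators score as hits since higher reporter transcript over DMSO is fitted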); details: HepG2 Attagene TRANS GR reporter, mRNA transcription
Chain of Glucocorticoid receptor (Homo sapiens) (P04150 whole entry, looked up, the tested form may be a part): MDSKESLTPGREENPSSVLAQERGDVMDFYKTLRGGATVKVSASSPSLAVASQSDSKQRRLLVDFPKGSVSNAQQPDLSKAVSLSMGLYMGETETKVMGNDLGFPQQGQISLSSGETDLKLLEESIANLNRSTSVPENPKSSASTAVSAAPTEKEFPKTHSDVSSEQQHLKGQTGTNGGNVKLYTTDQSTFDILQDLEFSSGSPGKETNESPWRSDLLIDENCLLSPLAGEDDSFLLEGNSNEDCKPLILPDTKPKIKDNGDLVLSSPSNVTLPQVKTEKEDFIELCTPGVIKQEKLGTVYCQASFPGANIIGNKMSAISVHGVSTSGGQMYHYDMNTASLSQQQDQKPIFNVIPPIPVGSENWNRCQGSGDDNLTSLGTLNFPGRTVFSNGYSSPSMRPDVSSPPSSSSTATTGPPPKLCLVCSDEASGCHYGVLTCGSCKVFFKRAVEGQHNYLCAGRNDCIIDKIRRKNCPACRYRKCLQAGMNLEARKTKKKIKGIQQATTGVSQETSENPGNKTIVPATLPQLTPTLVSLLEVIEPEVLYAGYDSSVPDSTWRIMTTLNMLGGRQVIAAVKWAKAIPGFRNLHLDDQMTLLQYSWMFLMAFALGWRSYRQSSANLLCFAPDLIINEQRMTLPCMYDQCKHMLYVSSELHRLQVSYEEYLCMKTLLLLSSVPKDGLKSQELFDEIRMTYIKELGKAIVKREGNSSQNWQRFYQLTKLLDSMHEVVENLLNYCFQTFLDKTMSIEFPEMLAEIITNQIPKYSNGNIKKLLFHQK
Method in brief: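 Readout is reporter transcript from a chimeric GR-Gal4 acting on GAL4-UAS in transfected human HepG2 liver cells after 24 h exposure, quantified by RT-PCR and capillary electrophoresis. Activation fitted upward against DMSO.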

[2] = molecular target: Oxysterols receptor LXR-alpha (Homo sapiens) (UniProt Q13133); assay: ATG_LXRa_TRANS: Attagene TRANS-FACTORIAL HepG2 Assay for human Liver X Receptor alpha (LXRa) (AID 2282980; active means hit-call score of the fitted dose curve at least 0.9, where 1 is the maximum); details: HepG2 Attagene TRANS reporter, LXRa transactivation
Chain of Oxysterols receptor LXR-alpha (Homo sapiens) (Q13133 whole entry, looked up, the tested form may be a part): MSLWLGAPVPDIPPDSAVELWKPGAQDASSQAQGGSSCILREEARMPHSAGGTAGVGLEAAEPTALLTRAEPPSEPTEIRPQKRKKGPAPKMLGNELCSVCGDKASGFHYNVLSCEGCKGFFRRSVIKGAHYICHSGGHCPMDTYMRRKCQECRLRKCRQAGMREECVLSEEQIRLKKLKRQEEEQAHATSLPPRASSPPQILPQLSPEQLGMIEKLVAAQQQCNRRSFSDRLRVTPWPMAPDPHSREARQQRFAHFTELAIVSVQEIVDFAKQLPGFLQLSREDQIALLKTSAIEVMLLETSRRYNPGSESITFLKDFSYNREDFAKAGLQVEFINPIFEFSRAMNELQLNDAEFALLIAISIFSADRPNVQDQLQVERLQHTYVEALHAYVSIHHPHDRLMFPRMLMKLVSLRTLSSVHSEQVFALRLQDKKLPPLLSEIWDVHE
Method in brief: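 In this multiplexed TRANS system, compounds act on HepG2 cells carrying GAL4-UAS reporter units and a receptor-GAL4 fusion for 24 h. Induced reporter RNA is amplified, fluorescently labelled and sized by capillary electrophoresis, with DMSO as baseline.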

[3] = molecular target: Hepatocyte nuclear factor 4-alpha (Homo sapiens) (UniProt P41235); assay: ATG_HNF4a_TRANS: Attagene TRANS-FACTORIAL HepG2 Assay for human Hepatocyte Nuclear Factor 4 alpha (HNF4a) (AID 2282982; active means hit-call score of the fitted dose curve at least 0.9, where 1 is the maximum); details: HepG2 HNF4a transactivation reporter, mRNA readout
Chain of Hepatocyte nuclear factor 4-alpha (Homo sapiens) (P41235 whole entry, looked up): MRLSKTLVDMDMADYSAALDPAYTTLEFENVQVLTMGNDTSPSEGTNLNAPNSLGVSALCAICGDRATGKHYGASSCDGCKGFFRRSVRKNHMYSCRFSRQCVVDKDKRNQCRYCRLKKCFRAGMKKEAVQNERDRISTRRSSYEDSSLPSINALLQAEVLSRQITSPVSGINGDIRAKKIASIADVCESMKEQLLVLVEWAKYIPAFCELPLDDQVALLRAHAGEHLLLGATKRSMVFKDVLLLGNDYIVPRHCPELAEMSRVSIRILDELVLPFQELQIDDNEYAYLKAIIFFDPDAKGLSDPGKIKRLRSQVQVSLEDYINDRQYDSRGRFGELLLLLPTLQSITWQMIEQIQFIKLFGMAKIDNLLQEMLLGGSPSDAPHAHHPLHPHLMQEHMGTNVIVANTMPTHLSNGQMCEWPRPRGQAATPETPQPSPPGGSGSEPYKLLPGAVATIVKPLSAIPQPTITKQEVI
Method in brief: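 Multiplexed reporter assay: transfected HepG2, 24 h exposure, total RNA → oligo(dT) RT → PCR → 6-FAM extension → HpaI digest → CE fluorescence. DMSO = negative control.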

[4] = ATG_M_06_TRANS: Attagene TRANS-FACTORIAL HepG2 Assay for M06 Transcription Factor (Internal Marker) (AID 2282983; active means hit-call score of the fitted dose curve at least 0.9, where 1 is the maximum); details: HepG2 Attagene TRANS M06 internal marker reporter
Method in brief: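 Multi-reporter-transfected HepG2, 24 h treatment; reporter transcripts quantified via RT-PCR, primer-extension labelling and CE. DMSO-normalized gain-of-signal fit.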

[5] = ATG_M_32_TRANS: Attagene TRANS-FACTORIAL HepG2 Assay for M32 Transcription Factor (Internal Marker) (AID 2282984; active means hit-call score of the fitted dose curve at least 0.9, where 1 is the maximum;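 further: transcript level of a background control reporter unit measured by RT-PCR and capillary electrophoresis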); details: HepG2 Attagene TRANS M32 internal marker reporter
Method in brief: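 Cell-based TRANS-format assay in HepG2: exogenous chimeric GAL4 reporter units transiently expressed, compounds applied 24 h. Reporter mRNA detected by RT-PCR plus capillary electrophoresis; this readout is an internal background marker.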

[6] = molecular target: Nuclear receptor subfamily 4 group A member 2 (Homo sapiens) (UniProt P43354); assay: ATG_NURR1_TRANS: Attagene TRANS-FACTORIAL HepG2 Assay for human Nuclear Receptor Related Protein 1 (NURR1) (AID 2282985; active means hit-call score of the fitted dose curve at least 0.9, where 1 is the maximum); details: HepG2 Attagene TRANS reporter, mRNA readout
Chain of Nuclear receptor subfamily 4 group A member 2 (Homo sapiens) (P43354 whole entry, looked up, the tested form may be a part): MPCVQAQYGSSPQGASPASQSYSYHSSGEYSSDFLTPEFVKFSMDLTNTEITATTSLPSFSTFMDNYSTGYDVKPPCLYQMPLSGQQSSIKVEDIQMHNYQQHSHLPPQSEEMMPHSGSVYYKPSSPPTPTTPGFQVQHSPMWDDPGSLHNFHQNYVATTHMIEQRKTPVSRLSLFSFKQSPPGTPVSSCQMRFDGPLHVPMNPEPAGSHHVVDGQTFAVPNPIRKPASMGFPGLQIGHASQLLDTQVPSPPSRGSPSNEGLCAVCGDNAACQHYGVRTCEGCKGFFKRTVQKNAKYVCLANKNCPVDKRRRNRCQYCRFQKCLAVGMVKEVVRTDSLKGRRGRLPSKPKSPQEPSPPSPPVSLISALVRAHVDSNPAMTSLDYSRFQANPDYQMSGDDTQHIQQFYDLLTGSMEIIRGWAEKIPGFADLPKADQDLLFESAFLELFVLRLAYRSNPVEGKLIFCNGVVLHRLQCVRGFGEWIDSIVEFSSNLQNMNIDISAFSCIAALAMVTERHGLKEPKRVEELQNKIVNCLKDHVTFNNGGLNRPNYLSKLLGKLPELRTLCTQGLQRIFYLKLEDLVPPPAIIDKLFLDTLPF
Method in brief: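 Measures transcriptional activation by an exogenous NR-Gal4 chimera in transfected HepG2 liver cells. After 24 h, reporter RNA is reverse-transcribed, amplified and resolved by capillary electrophoresis; DMSO defines baseline.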

[7] = molecular target: Nuclear respiratory factor 1 (Homo sapiens) (UniProt Q16656); assay: ATG_NRF1_CIS: Attagene CIS-FACTORIAL HepG2 Assay for human Nuclear Respiratory Factor 1 (NRF1) Orphan Gene (AID 2282987); details: HepG2 NRF1 cis-element reporter, Attagene multiplex; actives raise or lower the signal
Chain of Nuclear respiratory factor 1 (Homo sapiens) (Q16656 whole entry, looked up): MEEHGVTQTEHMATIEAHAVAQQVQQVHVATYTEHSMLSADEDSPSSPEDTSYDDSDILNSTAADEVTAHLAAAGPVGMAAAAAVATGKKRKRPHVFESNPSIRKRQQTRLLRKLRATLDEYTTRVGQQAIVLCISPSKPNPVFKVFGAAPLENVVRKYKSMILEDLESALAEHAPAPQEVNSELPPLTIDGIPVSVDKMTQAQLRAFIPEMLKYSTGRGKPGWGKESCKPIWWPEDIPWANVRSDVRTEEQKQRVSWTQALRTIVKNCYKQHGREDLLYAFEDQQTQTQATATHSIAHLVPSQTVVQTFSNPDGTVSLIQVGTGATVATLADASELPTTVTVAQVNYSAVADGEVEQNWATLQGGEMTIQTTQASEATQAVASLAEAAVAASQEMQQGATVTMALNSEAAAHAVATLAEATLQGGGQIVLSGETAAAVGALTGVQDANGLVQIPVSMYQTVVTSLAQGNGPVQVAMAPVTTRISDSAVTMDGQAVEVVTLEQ
Method in brief: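 Endogenous NRF1-driven reporter transcription in transfected HepG2 cells after 24 h treatment. Readout: RT-PCR products, 6-FAM labelled and resolved by capillary electrophoresis; changes fitted both directions relative to DMSO.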

[8] = ATG_NFI_CIS: Attagene CIS-FACTORIAL HepG2 Assay for human Nuclear Factor I (NFI) (AID 2282989); details: HepG2 cis-regulatory reporter, NFI response element transcription; actives raise or lower the signal
Method in brief: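 Multiplexed cis-reporter system in human HepG2 cells reports native TF activity as reporter mRNA induction 24 h post-dose. Fragments labelled with 6-FAM, HpaI-digested and resolved by capillary electrophoresis; activity fitted both directions versus DMSO.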

[9] = molecular target: Myc proto-oncogene protein (Homo sapiens) (UniProt P01106); assay: ATG_Myc_CIS: Attagene CIS-FACTORIAL HepG2 Assay for human Myelocytomatosis (Myc) Proto-Oncogene Transcription Factor (AID 2282990); details: HepG2, Attagene cis-reporter transcription factor activity; actives raise or lower the signal
Chain of Myc proto-oncogene protein (Homo sapiens) (P01106 whole entry, looked up, the tested form may be a part): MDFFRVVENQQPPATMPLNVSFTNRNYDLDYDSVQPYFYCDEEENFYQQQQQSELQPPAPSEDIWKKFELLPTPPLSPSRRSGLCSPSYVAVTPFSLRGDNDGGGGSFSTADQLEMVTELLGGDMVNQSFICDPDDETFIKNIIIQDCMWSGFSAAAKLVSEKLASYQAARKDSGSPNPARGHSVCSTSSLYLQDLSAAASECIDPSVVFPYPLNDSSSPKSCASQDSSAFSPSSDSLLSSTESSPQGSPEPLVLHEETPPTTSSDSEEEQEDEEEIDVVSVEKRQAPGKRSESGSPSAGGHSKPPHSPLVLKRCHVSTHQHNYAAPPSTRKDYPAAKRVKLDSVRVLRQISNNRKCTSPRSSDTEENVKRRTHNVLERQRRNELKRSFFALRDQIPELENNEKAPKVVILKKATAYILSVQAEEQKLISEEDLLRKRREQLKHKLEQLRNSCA
Method in brief: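 After 24 h chemical treatment of HepG2 cells carrying multiplexed cis-regulated reporter constructs, reporter transcripts quantified by RT-PCR and capillary electrophoresis of fluorescent fragments. Gain or loss fitted against DMSO baseline.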

[10] = ATG_NF_kB_CIS: Attagene CIS-FACTORIAL HepG2 Assay for human Nuclear Factor Kappa B (NF-kB) (AID 2282991); details: HepG2 Attagene cis-factorial NF-kB reporter mRNA; actives raise or lower the signal
Method in brief: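 Readout is reporter transcript level, gain or loss versus DMSO, measured 24 h post-dose via RT-PCR, fluorescent labelling and capillary electrophoresis. Human HepG2 liver cells carried transiently transfected CIS reporter constructs reflecting endogenous factors.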

[11] = ATG_NRF2_ARE_CIS: Attagene CIS-FACTORIAL HepG2 Assay for human Nuclear Factor Erythroid 2 Related Factor 2 (NFR2) response to Antioxidant Response Elements (ARE) (AID 2282992); details: HepG2 Attagene ARE/NRF2 reporter, transcription factor activity; actives raise or lower the signal;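 on AC50: reporter mRNA level measured by RT-PCR and capillary electrophoresis fluorescence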
Method in brief: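 Fluorescence intensity of reporter-specific cDNA fragments, separated by capillary electrophoresis, reflects mRNA induction in transfected HepG2 cells at 24 h. Activity is fitted bidirectionally, DMSO serving as baseline.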

[12] = ATG_Oct_MLP_CIS: Attagene CIS-FACTORIAL HepG2 Assay for human Octamer-Binding Transcription Factor (Oct) (AID 2282993); details: HepG2 Attagene cis-factorial Oct reporter, mRNA; actives raise or lower the signal
Method in brief: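 After 24 h compound exposure, transfected HepG2 cells were lysed for total RNA; reporter-specific cDNA was PCR-amplified, fluorescently labelled and sized by capillary electrophoresis. Bidirectional curve fitting used DMSO as baseline.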

[13] = molecular target: Cellular tumor antigen p53 (Homo sapiens) (UniProt P04637); assay: ATG_p53_CIS: Attagene CIS-FACTORIAL HepG2 Assay for human p53 Transcription Factor (AID 2282994); details: HepG2 p53 cis-element reporter, Attagene mRNA; actives raise or lower the signal
Chain of Cellular tumor antigen p53 (Homo sapiens) (P04637 whole entry, looked up): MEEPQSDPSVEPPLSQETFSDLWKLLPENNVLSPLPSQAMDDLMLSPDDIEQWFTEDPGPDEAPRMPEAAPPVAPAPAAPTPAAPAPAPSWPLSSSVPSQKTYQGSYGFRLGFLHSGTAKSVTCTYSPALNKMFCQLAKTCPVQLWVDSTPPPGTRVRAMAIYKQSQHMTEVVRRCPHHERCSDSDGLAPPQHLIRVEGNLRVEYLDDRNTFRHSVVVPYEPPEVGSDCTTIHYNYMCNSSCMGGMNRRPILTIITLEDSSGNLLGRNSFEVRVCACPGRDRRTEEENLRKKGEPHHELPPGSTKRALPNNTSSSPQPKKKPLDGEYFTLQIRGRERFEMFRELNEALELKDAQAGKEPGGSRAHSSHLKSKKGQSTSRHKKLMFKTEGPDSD
Method in brief: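 Transiently transfected HepG2 (multiple cis reporter transcription units); exposure 24 h; reporter RNA via RT-PCR, 6-FAM extension, 2 h HpaI digest at 37 C, CE detection; DMSO baseline.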

[14] = molecular target: Transcriptional activator Myb (Homo sapiens) (UniProt P10242); assay: ATG_Myb_CIS: Attagene CIS-FACTORIAL HepG2 Assay for human Myeloblastosis (Myb) Proto-Oncogene Transcription Factor (AID 2282986); details: HepG2 Attagene CIS-FACTORIAL Myb reporter transcription; actives raise or lower the signal
Chain of Transcriptional activator Myb (Homo sapiens) (P10242 whole entry, looked up): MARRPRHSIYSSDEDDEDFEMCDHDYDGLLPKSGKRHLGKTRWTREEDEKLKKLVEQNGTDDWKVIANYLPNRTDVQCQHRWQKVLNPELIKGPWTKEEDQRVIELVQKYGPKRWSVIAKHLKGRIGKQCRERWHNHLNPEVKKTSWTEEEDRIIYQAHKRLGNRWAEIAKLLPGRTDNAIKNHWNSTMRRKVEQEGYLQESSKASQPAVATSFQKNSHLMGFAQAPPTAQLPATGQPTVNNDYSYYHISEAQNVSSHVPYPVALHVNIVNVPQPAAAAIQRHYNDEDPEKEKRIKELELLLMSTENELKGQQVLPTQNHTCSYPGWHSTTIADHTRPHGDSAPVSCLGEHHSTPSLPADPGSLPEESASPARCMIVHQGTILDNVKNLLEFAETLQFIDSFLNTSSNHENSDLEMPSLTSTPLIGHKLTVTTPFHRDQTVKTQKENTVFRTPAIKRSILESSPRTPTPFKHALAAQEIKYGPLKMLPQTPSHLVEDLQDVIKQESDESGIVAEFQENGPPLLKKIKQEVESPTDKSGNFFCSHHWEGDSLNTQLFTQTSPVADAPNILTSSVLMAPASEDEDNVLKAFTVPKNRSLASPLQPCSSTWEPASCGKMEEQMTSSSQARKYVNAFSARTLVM
Method in brief: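 Reporter mRNA is quantified by RT-PCR and capillary electrophoresis 24 h after dosing HepG2 cells transfected with cis-regulated reporter units, which track endogenous transcription factor activity. Gain and loss of signal are fitted versus DMSO baseline.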

[15] = molecular target: Oxysterols receptor LXR-beta (Homo sapiens) (UniProt P55055); assay: ATG_LXRb_TRANS: Attagene TRANS-FACTORIAL HepG2 Assay for human Liver X Receptor beta (LXRb) (AID 2282981; active means hit-call score of the fitted dose curve at least 0.9, where 1 is the maximum); details: HepG2 Attagene TRANS GAL4-LXRb reporter, mRNA
Chain of Oxysterols receptor LXR-beta (Homo sapiens) (P55055 whole entry, looked up, the tested form may be a part): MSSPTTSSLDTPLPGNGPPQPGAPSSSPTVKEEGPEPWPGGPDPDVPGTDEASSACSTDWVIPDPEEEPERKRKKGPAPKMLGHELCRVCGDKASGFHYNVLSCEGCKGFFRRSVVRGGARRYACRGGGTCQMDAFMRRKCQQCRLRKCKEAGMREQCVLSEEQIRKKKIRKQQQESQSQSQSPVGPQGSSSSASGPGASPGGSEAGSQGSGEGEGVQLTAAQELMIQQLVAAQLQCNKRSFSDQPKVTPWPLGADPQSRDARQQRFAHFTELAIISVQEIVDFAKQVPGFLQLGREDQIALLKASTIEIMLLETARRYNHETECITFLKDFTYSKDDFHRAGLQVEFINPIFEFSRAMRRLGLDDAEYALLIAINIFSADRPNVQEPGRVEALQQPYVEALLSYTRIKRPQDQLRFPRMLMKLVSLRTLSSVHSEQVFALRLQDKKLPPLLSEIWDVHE
Method in brief: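 After 24 h of chemical treatment, transfected HepG2 cells yield total RNA; reporter cDNA is PCR-amplified, FAM-labelled, HpaI-cut and run on capillary electrophoresis. Signal reflects chimeric LXRb-Gal4 activity on GAL4-UAS reporters.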

[16] = molecular target: Bile acid receptor (Homo sapiens) (UniProt Q96RI1); assay: ATG_FXR_TRANS: Attagene TRANS-FACTORIAL HepG2 Assay for Farnesoid X Receptor (FXR) (AID 2282979; active means hit-call score of the fitted dose curve at least 0.9, where 1 is the maximum;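 further: hits raise reporter mRNA above DMSO so AC50 marks FXR activation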); details: HepG2 Attagene TRANS FXR-GAL4 reporter transcription
Method in brief: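 After 24 h chemical treatment of transfected HepG2 cells, GAL4-UAS reporter transcripts driven by an exogenous FXR-GAL4 fusion were measured by RT-PCR and capillary electrophoresis. Increases over DMSO were fitted.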

[17] = BSK_3C_TissueFactor: BioMAP Diversity Plus: 3C Assay for Tissue Factor Biomarker Activity (AID 2282997); details: BioMAP 3C HUVEC, tissue factor biomarker readout; actives raise or lower the signal
Method in brief: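 In this endothelial system, HUVEC are treated for 24 h and Tissue Factor is assessed by ELISA, normalised to DMSO.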

[18] = BSK_3C_uPAR: BioMAP Diversity Plus: 3C Assay for Urokinase-type plasminogen activator receptor (uPAR) Biomarker Activity (AID 2282998); details: BioMAP 3C HUVEC, uPAR biomarker ELISA; actives raise or lower the signal
Method in brief: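 Values derive from bidirectional curve fitting relative to DMSO, which served as baseline of activity. uPAR was measured by ELISA in human umbilical vein endothelial primary cultures 24 h after compound addition.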

[19] = BSK_3C_VCAM1: BioMAP Diversity Plus: 3C Assay for Vascular cell adhesion molecule 1 (VCAM1) Biomarker Activity (AID 2282999); details: BioMAP 3C HUVEC, VCAM1 ELISA, cytokine-stimulated; actives raise or lower the signal
Method in brief: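 Activity fitted in both directions relative to DMSO, with ELISA measurement of the surface marker on primary HUVEC (3C) at 24 h post-treatment; parallel SRB staining (0.1% SRB, TCA-fixed, 560 nm) flagged overt cytotoxicity.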

[20] = BSK_4H_Eotaxin3: BioMAP Diversity Plus: 4H Assay for Eotaxin 3 Biomarker Activity (AID 2283000); details: primary human endothelial cells (HUVEC); actives raise or lower the signal;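 further: CCL26 protein level quantified by ELISA in parallel with SRB cytotoxicity check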
Method in brief: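 ELISA quantitation of CCL26 (Eotaxin-3) protein from chemically dosed human vascular endothelial cells at 24 h; increases and decreases both scored relative to DMSO-treated baseline.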

Measured: AC50

CCN(CC)c1ccc(C(=C2C=CC(=[N+](CC)CC)C=C2)c2ccc(S(=O)(=O)O)cc2S(=O)(=O)[O-])cc1
inactive: [1] | [2] | [3] | [4] | [5] | [6] | [7] | [8] | [9] | [10] | [11] | [12] | [13]

CC(C)CCCCCCCOC(=O)c1ccc(C(=O)OCCCCCCCC(C)C)c(C(=O)OCCCCCCCC(C)C)c1
inactive: [1] | [2] | [3] | [4] | [5] | [14] | [7] | [8] | [9] | [10] | [11] | [12] | [13]

[Ca+2]
inactive: [1] | [2] | [15] | [3] | [4] | [6] | [14] | [7] | [8] | [9] | [10] | [11] | [12]

O=c1cc(-c2ccccc2)oc2cc(O)cc(O)c12
inactive: [1] | [2] | [4] | [5] | [6] | [14] | [7] | [8] | [9] | [12]
active: [10] 12.4 µM | [11] 2.2 µM | [13] 3.66 µM

CCOC(=S)SSC(=S)OCC
inactive: [1] | [2] | [3] | [5] | [14] | [8] | [9] | [11] | [12]

O=C(O)c1cccc([N+](=O)[O-])c1
inactive: [1] | [2] | [3] | [4] | [5] | [14] | [7] | [9] | [10] | [11] | [12]

CC(C)c1cccc(O)c1
inactive: [1] | [2] | [4] | [5] | [6] | [14] | [8] | [9] | [10] | [11] | [12] | [13]

CC(C)(C)NC(N)=O
inactive: [1] | [2] | [15] | [4] | [6] | [14] | [9] | [10] | [11] | [12] | [13]

C=CCOc1nc(OCC=C)nc(OCC=C)n1
inactive: [1] | [2] | [15] | [4] | [5] | [14] | [7] | [8] | [9] | [10] | [11] | [12] | [13]

CC(C)(CO)[N+](=O)[O-]
inactive: [1] | [2] | [15] | [3] | [5] | [6] | [14] | [7] | [9] | [11] | [12]

CC(=O)OCCC(C)CC(C)(C)C (stereo not drawn)
inactive: [1] | [16] | [4] | [6] | [14] | [7] | [8] | [9] | [11] | [12] | [17] | [18] | [19] | [20]
